# Reference: PubChem BioAssay AID1159580 (chemical genetic matrix, 2015)
# Where “and” joins values, the source holds several entries; their conditions need not be identical. Equal entries are not always repeated. About 2,000 (36%) of roughly 5,500 compounds were called active. Roughly 18% stayed inconclusive and do not appear here. This is one part of the list. Values without a mark were called inactive. No stated cut-off is given here; in the data, active means normalized growth mostly below about 0.91 (no sharp cut-off); inconclusive means no clear call, values can overlap the other calls; inactive means mostly above about 0.92.
# Experiment: chemical genetic growth profiling, strain panel (AID 1159580);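 further: tested at 20 µM; growth read once vehicle control cultures reached saturation at 30 °C; 1 = growth at the plate median or of vehicle wells; lower values mean less growth of the strain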
# Details: S. cerevisiae deletion strains, growth OD
compound,measurement,setting,value
CC1CCC(NC(=O)N(CCCl)N=O)CC1 (stereo not drawn),normalized growth,"locus YAL021C, strain ccr4, hits give low values",0.899 (active)
same,normalized growth,"locus YAL026C, strain drs2, hits give low values",0.24 (active)
same,normalized growth,"locus YAL030W, strain snc1, hits give low values",0.796 (active)
same,normalized growth,"locus YBL061C, strain skt5, hits give low values",0.965
same,normalized growth,"locus YBR009C, strain hhf1, hits give low values",0.244 (active)
same,normalized growth,"locus YBR021W, strain FUR4, hits give low values",1.02
same,normalized growth,"locus YBR023C, strain chs3, hits give low values",0.876 (active)
same,normalized growth,"locus YBR171W, strain sec66, hits give low values",0.68 (active)
same,normalized growth,"locus YBR229C, strain ROT2, hits give low values",0.998
same,normalized growth,"locus YBR231C, strain swc5, hits give low values",0.755 (active)
same,normalized growth,"locus YBR279W, strain paf1, hits give low values",0.863 (active)
same,normalized growth,"locus YCL011C, strain gbp2, hits give low values",0.095 (active)
same,normalized growth,"locus YCL016C, strain dcc1, hits give low values",0.703 (active)
same,normalized growth,"locus YCL029C, strain bik1, hits give low values",1.01
same,normalized growth,"locus YCL061C, strain MRC1, hits give low values",0.335 (active)
same,normalized growth,"locus YCL069W, strain vba3, hits give low values",0.834 (active)
same,normalized growth,"locus YCR088W, strain abp1, hits give low values",0.182 (active)
same,normalized growth,"locus YDL005C, strain med2, hits give low values",0.952
same,normalized growth,"locus YDL035C, strain GPR1, hits give low values",0.946
same,normalized growth,"locus YDL040C, strain nat1, hits give low values",0.983
same,normalized growth,"locus YDL074C, strain BRE1, hits give low values",0.874
same,normalized growth,"locus YDL101C, strain DUN1, hits give low values",0.995
same,normalized growth,"locus YDL134C, strain PPH21, hits give low values",0.995
same,normalized growth,"locus YDL185W, strain tfp1, hits give low values",1.01
same,normalized growth,"locus YDL192W, strain arf1, hits give low values",1
same,normalized growth,"locus YDR001C, strain nth1, hits give low values",0.678 (active)
same,normalized growth,"locus YDR069C, strain doa4, hits give low values",0.958
same,normalized growth,"locus YDR101C, strain arx1, hits give low values",0.99
same,normalized growth,"locus YDR137W, strain rgp1, hits give low values",0.718 (active)
same,normalized growth,"locus YDR150W, strain NUM1, hits give low values",0.998
same,normalized growth,"locus YDR159W, strain sac3, hits give low values",0.852 (active)
same,normalized growth,"locus YDR162C, strain NBP2, hits give low values",0.968
same,normalized growth,"locus YDR195W, strain ref2",0.994
same,normalized growth,"locus YDR297W, strain sur2, hits give low values",0.951
same,normalized growth,"locus YDR318W, strain mcm21, hits give low values",0.979
same,normalized growth,"locus YDR334W, strain swr1, hits give low values",0.187 (active)
same,normalized growth,"locus YDR335W, strain msn5, hits give low values",0.933
same,normalized growth,"locus YDR388W, hits give low values",1.01
same,normalized growth,"locus YDR392W, strain spt3, hits give low values",0.126 (active)
same,normalized growth,"locus YDR502C, strain sam2, hits give low values",0.859 (active)
same,normalized growth,"locus YEL003W, strain gim4, hits give low values",0.0715 (active)
same,normalized growth,"locus YEL037C, strain rad23, hits give low values",0.865 (active)
same,normalized growth,"locus YEL061C, strain CIN8 (second series), hits give low values",0.339 (active)
same,normalized growth,"locus YEL061C, strain CIN8, hits give low values",0.992
same,normalized growth,"locus YER015W, strain faa2, hits give low values",0.593 (active)
same,normalized growth,"locus YER016W, strain bim1, hits give low values",0.895 (active)
same,normalized growth,"locus YER110C, hits give low values",1.01
same,normalized growth,"locus YER111C, strain swi4, hits give low values",0.961
same,normalized growth,"locus YER155C, strain BEM2 (second series), hits give low values",0.112 (active)
same,normalized growth,"locus YER155C, strain BEM2, hits give low values",1
same,normalized growth,"locus YER167W, strain BCK2, hits give low values",0.938
same,normalized growth,"locus YFR010W, strain ubp6, hits give low values",0.85 (active)
same,normalized growth,"locus YGL078C, strain dbp3, hits give low values",0.957
same,normalized growth,"locus YGL086W, strain mad1, hits give low values",0.937
same,normalized growth,"locus YGL167C, strain pmr1, hits give low values",0.98
same,normalized growth,"locus YGL173C, strain kem1, hits give low values",0.895 (active)
same,normalized growth,"locus YGL227W, strain vid30, hits give low values",0.07 (active)
same,normalized growth,"locus YGL240W, strain doc1, hits give low values",0.8 (active)
same,normalized growth,"locus YGL248W, strain PDE1, hits give low values",1
same,normalized growth,"locus YGL253W, strain hxk2, hits give low values",0.771 (active)
same,normalized growth,"locus YGR135W, strain pre9, hits give low values",0.935
same,normalized growth,"locus YGR252W, strain gcn5, hits give low values",0.993
same,normalized growth,"locus YHR013C, strain ard1, hits give low values",0.578 (active)
same,normalized growth,"locus YHR027C, strain rpn1, hits give low values",0.695 (active)
same,normalized growth,"locus YHR030C, strain SLT2, hits give low values",0.991 and 0.89
same,normalized growth,"locus YHR079C, strain IRE1 (second series), hits give low values",1
same,normalized growth,"locus YHR079C, strain IRE1, hits give low values",0.866
same,normalized growth,"locus YHR094C, strain hxt1, hits give low values",1.01
same,normalized growth,"locus YHR129C, strain ARP1, hits give low values",0.974
same,normalized growth,"locus YHR142W, strain chs7, hits give low values",0.476 (active)
same,normalized growth,"locus YHR200W, strain rpn10, hits give low values",0.982
same,normalized growth,"locus YIL066C, strain RNR3, hits give low values",0.949
same,normalized growth,"locus YIL073C, strain SPO22, hits give low values",1.02
same,normalized growth,"locus YIL125W, strain kgd1, hits give low values",0.929 (active)
same,normalized growth,"locus YIR030C, strain dcg1, hits give low values",0.995
same,normalized growth,"locus YJL092W, strain hpr5, hits give low values",0.644 (active)
same,normalized growth,"locus YJL095W, strain BCK1 (second series), hits give low values",0.887 (active)
same,normalized growth,"locus YJL095W, strain BCK1, hits give low values",0.928 and 0.908
same,normalized growth,"locus YJL115W, strain asf1, hits give low values",0.622 (active)
same,normalized growth,"locus YJL129C, strain trk1, hits give low values",0.196 (active)
same,normalized growth,"locus YJL134W, strain LCB3, hits give low values",0.997
same,normalized growth,"locus YJL154C, strain vps35, hits give low values",0.975
same,normalized growth,"locus YJL164C, strain tpk1, hits give low values",0.545 (active)
same,normalized growth,"locus YJL166W, strain qcr8, hits give low values",0.427 (active)
same,normalized growth,"locus YJL168C, strain set2, hits give low values",1.01
same,normalized growth,"locus YJL187C, strain SWE1 (second series), hits give low values",1
same,normalized growth,"locus YJR043C, strain POL32, hits give low values",0.662 (active)
same,normalized growth,"locus YJR066W, strain TOR1, hits give low values",0.894
same,normalized growth,"locus YKL009W, strain mrt4, hits give low values",0.921
same,normalized growth,"locus YKL068W, hits give low values",0.983
same,normalized growth,"locus YKL085W, strain MDH1 (second series), hits give low values",0.912 (active)
same,normalized growth,"locus YKL085W, strain MDH1, hits give low values",0.912 (active)
same,normalized growth,"locus YKL160W, strain elf1, hits give low values",0.914
same,normalized growth,"locus YKL190W, strain CNB1, hits give low values",0.996
same,normalized growth,"locus YKR001C, strain vps1, hits give low values",0.841 (active)
same,normalized growth,"locus YKR026C, strain gcn3, hits give low values",0.225 (active)
same,normalized growth,"locus YKR091W, strain srl3, hits give low values",0.81 (active)
same,normalized growth,"locus YLL001W, strain dnm1, hits give low values",0.929
same,normalized growth,"locus YLL026W, hits give low values",0.289 (active)
same,normalized growth,"locus YLL041C, strain sdh2, hits give low values",0.657 (active)
same,normalized growth,"locus YLR027C, strain aat2, hits give low values",0.344 (active)
same,normalized growth,"locus YLR039C, strain RIC1, hits give low values",0.771
same,normalized growth,"locus YLR058C, strain SHM2, hits give low values",0.995
same,normalized growth,"locus YLR102C, strain apc9, hits give low values",1.01
same,normalized growth,"locus YLR113W, strain HOG1, hits give low values",0.902
same,normalized growth,"locus YLR221C, strain rsa3, hits give low values",0.0809 (active)
same,normalized growth,"locus YLR258W, strain gsy2, hits give low values",0.728 (active)
same,normalized growth,"locus YLR262C, strain YPT6 (second series), hits give low values",0.635 (active)
same,normalized growth,"locus YLR262C, strain YPT6, hits give low values",0.656
same,normalized growth,"locus YLR268W, strain sec22, hits give low values",0.894
same,normalized growth,"locus YLR320W, strain mms22, hits give low values",0.232 (active)
same,normalized growth,"locus YLR330W, strain CHS5, hits give low values",0.977
same,normalized growth,"locus YLR342W, strain FKS1 (second series), hits give low values",0.991
same,normalized growth,"locus YLR342W, strain FKS1, hits give low values",0.819 (active)
same,normalized growth,"locus YLR357W, strain rsc2, hits give low values",0.549 (active)
same,normalized growth,"locus YLR370C, strain arc18, hits give low values",0.913
same,normalized growth,"locus YLR371W, strain rom2, hits give low values",0.941
same,normalized growth,"locus YLR384C, strain iki3, hits give low values",0.956
same,normalized growth,"locus YLR418C, strain cdc73, hits give low values",0.554 (active)
same,normalized growth,"locus YML016C, strain PPZ1, hits give low values",1
same,normalized growth,"locus YML032C, strain rad52, hits give low values",1.01
same,normalized growth,"locus YML120C, strain ndi1, hits give low values",0.128 (active)
same,normalized growth,"locus YML124C, strain tub3, hits give low values",1
same,normalized growth,"locus YMR058W, strain fet3, hits give low values",0.216 (active)
same,normalized growth,"locus YMR078C, strain ctf18, hits give low values",1
same,normalized growth,"locus YMR125W, strain sto1, hits give low values",0.0911 (active)
same,normalized growth,"locus YMR129W, hits give low values",0.0909 (active)
same,normalized growth,"locus YMR205C, strain PFK2, hits give low values",0.728 (active)
same,normalized growth,"locus YMR223W, strain ubp8, hits give low values",0.974
same,normalized growth,"locus YMR231W, strain pep5, hits give low values",0.981
same,normalized growth,"locus YMR307W, strain GAS1, hits give low values",0.721
same,normalized growth,"locus YNL067W, strain RPL9B, hits give low values",0.926
same,normalized growth,"locus YNL071W, strain lat1, hits give low values",0.0878 (active)
same,normalized growth,"locus YNL153C, strain GIM3, hits give low values",0.882
same,normalized growth,"locus YNL183C, strain NPR1, hits give low values",0.9
same,normalized growth,"locus YNL209W, strain ssb2, hits give low values",0.798 (active)
same,normalized growth,"locus YNL233W, strain BNI4, hits give low values",0.917
same,normalized growth,"locus YNL248C, strain rpa49, hits give low values",0.0991 (active)
same,normalized growth,"locus YNL250W, strain rad50, hits give low values",0.94
same,normalized growth,"locus YNL271C, strain bni1, hits give low values",0.93
same,normalized growth,"locus YNL298W, strain CLA4, hits give low values",0.957
same,normalized growth,"locus YNL307C, strain MCK1, hits give low values",0.89 (active)
same,normalized growth,"locus YNL322C, strain KRE1 (second series), hits give low values",0.121 (active)
same,normalized growth,"locus YNL322C, strain KRE1, hits give low values",0.985
same,normalized growth,"locus YNR049C, strain mso1, hits give low values",0.939
same,normalized growth,"locus YNR052C, strain pop2, hits give low values",1.02
same,normalized growth,"locus YOL012C, strain htz1",0.346
same,normalized growth,"locus YOL147C, strain pex11, hits give low values",1
same,normalized growth,"locus YOR001W, strain rrp6, hits give low values",0.084 (active)
same,normalized growth,"locus YOR061W, strain CKA2, hits give low values",1
same,normalized growth,"locus YOR069W, strain VPS5, hits give low values",0.998
same,normalized growth,"locus YOR070C, strain gyp1, hits give low values",0.658 (active)
same,normalized growth,"locus YOR080W, strain dia2, hits give low values",0.988
same,normalized growth,"locus YOR083W, strain WHI5, hits give low values",0.598 (active)
same,normalized growth,"locus YOR106W, strain vam3, hits give low values",0.598 (active)
same,normalized growth,"locus YOR136W, strain idh2, hits give low values",0.992
same,normalized growth,"locus YOR144C, strain elg1, hits give low values",0.998
same,normalized growth,"locus YOR184W, strain ser1, hits give low values",0.161 (active)
same,normalized growth,"locus YOR231W, strain MKK1, hits give low values",0.89
same,normalized growth,"locus YOR265W, strain rbl2, hits give low values",0.894 (active)
same,normalized growth,"locus YOR270C, strain vph1, hits give low values",0.503 (active)
same,normalized growth,"locus YOR290C, strain snf2, hits give low values",0.853 (active)
same,normalized growth,"locus YOR316C, strain cot1, hits give low values",1
same,normalized growth,"locus YPL051W, strain arl3, hits give low values",0.816 (active)
same,normalized growth,"locus YPL078C, strain atp4, hits give low values",0.878 (active)
same,normalized growth,"locus YPL106C, strain sse1, hits give low values",0.823 (active)
same,normalized growth,"locus YPL240C, strain hsp82, hits give low values",0.795 (active)
same,normalized growth,"locus YPL256C, strain CLN2, hits give low values",0.855
same,normalized growth,"locus YPR119W, strain clb2, hits give low values",1
same,normalized growth,"locus YPR141C, strain kar3, hits give low values",0.979
same,normalized growth,"locus YPR163C, strain tif3, hits give low values",0.964
same,normalized growth,"locus YPR167C, strain met16, hits give low values",0.999
same,normalized growth,"strain wtn01, hits give low values",0.858 (active)
